From PubChem BioAssay
This is a sample that favours compounds with a hit; in the whole collection about 1.8% have one here.
UBC13 inh: UBC13 polyubiquitin chain formation inhibitors, primary screen, biochemical, TR-FRET, uHTS. Ubiquitin-conjugating enzyme E2 N (Homo sapiens), P61088. inhibition, % at 20 µM. 330,000 tested, 0.47% active. AID 485273, 2010; in the data active = inhibition above about 45%, passing the limit was not always enough
MBD2 DNA inh: inhibitors of MBD2 binding to methylated DNA, primary screen, biochemical, TR-FRET, DNA-binding domain, human; Methyl-CpG-binding domain protein 2 (Homo sapiens), Q9UBB5; MBD2 binding to methylated oligonucleotide; inhibition, % at 4.4 µM; 370,000 tested, 0.31% active; AID 686964, 2013; in the data active = inhibition above about 13%
UHRF1 MBD2 ctr: UHRF1 methylated DNA binding inhibitors, primary screen, counter-screen for MBD2 inhibitor project, biochemical, TR-FRET, human UHRF1, single concentration | E3 ubiquitin-protein ligase UHRF1 (Homo sapiens), Q96T88 | inhibition, % at 4.4 µM | UHRF1 binding to methylated oligo | 370,000 tested, 0.75% active; in the data active = inhibition above about 21%;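 note: UHRF1 SRA domain binding a hemimethylated CpG hairpin DNA probe; 0% = median of test compound wells and 100% = reference inhibitor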
Neddylation inh: inhibitors of cullin neddylation, primary screen, biochemical, TR-FRET, uHTS, NAE and Ubc12 | NEDD8-conjugating enzyme Ubc12 (Homo sapiens) + NEDD8-activating enzyme E1 regulatory … | calls only at 25 µM | 360,000 tested, 0.58% active | AID 651699, 2012; in the data active = inhibition above about 36%
Target sequence (P61081 whole entry, looked up): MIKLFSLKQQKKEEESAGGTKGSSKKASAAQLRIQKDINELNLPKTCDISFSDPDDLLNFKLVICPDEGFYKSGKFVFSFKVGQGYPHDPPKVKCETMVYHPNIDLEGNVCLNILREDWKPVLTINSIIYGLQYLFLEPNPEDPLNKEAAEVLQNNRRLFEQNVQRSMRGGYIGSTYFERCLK
Target sequence (Q13564 whole entry, looked up): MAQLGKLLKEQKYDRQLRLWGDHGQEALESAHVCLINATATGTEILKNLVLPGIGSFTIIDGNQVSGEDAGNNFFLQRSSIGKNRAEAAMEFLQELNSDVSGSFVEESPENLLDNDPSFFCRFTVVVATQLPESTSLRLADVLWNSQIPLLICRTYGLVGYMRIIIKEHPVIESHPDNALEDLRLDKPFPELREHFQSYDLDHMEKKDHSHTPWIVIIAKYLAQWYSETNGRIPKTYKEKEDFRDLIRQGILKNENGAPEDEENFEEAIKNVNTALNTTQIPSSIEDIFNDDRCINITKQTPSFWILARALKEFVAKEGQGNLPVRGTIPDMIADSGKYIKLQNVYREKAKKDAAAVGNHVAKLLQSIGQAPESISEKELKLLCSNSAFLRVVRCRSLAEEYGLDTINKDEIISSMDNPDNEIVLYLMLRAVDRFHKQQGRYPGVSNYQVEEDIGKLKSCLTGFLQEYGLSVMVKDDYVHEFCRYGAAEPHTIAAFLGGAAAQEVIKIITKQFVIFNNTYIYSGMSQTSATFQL
Neddyl conf: blockade of NEDD8 conjugation to cullin – biochemical, TR-FRET, single concentration, confirmation | shares compounds with Neddylation inh | TR-FRET cullin neddylation biochemical assay | calls only at 25 µM | 1,800 tested, 13% active | AID 652217, 2013; in the data active = inhibition above about 40%;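 note: neddylation substrate is the cullin 1 ring ligase complex with SKP2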
* hit, by the source's call; i = inactive; . = not tested or not shown; + = active, no number.

SMILES | UBC13 inh | MBD2 DNA inh | UHRF1 MBD2 ctr | Neddylation inh | Neddyl conf
COc1ccc(C[C@H]2c3cc(O)c(OC)cc3CC[N+]2(C)[O-])cc1O (some centres undefined) | -15 | -2 | -8 | + | +
CCO[C@@H]1OC(C(=O)O)=C[C@H](c2ccc(C(F)(F)F)cc2)[C@H]1CCCO | -16 | -4 | 77* | i | .
C#CCNC(=O)c1cnn(-c2ccccc2)c1N | . | -9 | -2 | . | .
COc1ccc(NC(=O)NNC(=O)c2ccc3ccccc3c2O)cc1OC | 4 | -5 | 0 | + | i
Cc1nc(N2CCN(C(=O)c3ccco3)CC2)c(C#N)c2c1CCCC2 | 7 | 2 | -3 | + | i
CCc1nnc(NC(=O)c2ccc(-c3ccccc3F)o2)s1 | -9 | 0 | 0 | + | i
O=C1CCC(C(=O)N(c2ccccc2)C2(C(=O)NC3CCCCC3)CCCCC2)N1 (centres undefined) | 2 | -5 | -4 | i | .
COc1ccc2oc(C(=O)OCC(=O)NC3CCCCC3)c(C)c2c1 | -1 | 1 | 2 | + | i
CCOc1ccc(S(=O)(=O)N(CC(=O)N/N=C/c2ccc(-c3ccc([N+](=O)[O-])cc3)o2)c2ccccc2)cc1 | -20 | 12 | 28* | i | .
COc1ccccc1/C=C/C(=O)Oc1cccc2cccnc12 | 1 | -1 | -2 | i | .
CCC(=O)Nc1nnc(/C=C/c2ccccc2)s1 | 10 | -4 | -5 | + | i
CC(C)CCNC(=O)c1ccc(Cl)c(N)c1 | -5 | . | . | . | .
Cn1c(=O)[nH]c(=O)c2c1ncn2CCN1CCOCC1 | -1 | -7 | 2 | i | .
COc1ccc2cc3cc(C(=O)NCCN4CCN(c5ccccc5F)CC4)oc3nc2c1 | 13 | 6 | -4 | . | .
Cc1ccc(NC(=O)CSc2nnc(Cn3cnc4ccccc43)o2)c(C)c1 | -1 | 0 | 1 | i | .
OC[C@@H]1CCCN1Cc1cn(-c2ccccc2)nc1-c1ccc2c(c1)OCO2 | -4 | 1 | 0 | + | i
CCOc1ccc(Br)cc1S(=O)(=O)Nc1ccc(C(=O)OCC(=O)N(C)c2ccccc2)cc1 | -9 | 1 | 4 | i | .
CC1=C(C(=O)OC2CCCC2)C(c2coc3ccccc3c2=O)C2=C(CC(C)(C)CC2=O)N1 (centres undefined) | 6 | -3 | -2 | i | .
COc1ccc(-c2[nH]ncc2/C=N/NC(=O)c2cccc([N+](=O)[O-])c2)cc1OC | -5 | 0 | -1 | i | .
O=C(NCCc1ccc(Cl)cc1)C1=CC=CN2CCS(=O)(=O)N=C12 | 12 | 1 | -4 | + | +
NC(=O)c1ccc(-c2noc(-c3cccc(Cl)c3)n2)cc1 | 7 | -3 | 0 | i | .
CCOc1ccc(C2CC=C(C(=O)O)CN2S(=O)(=O)c2ccc(C)cc2)cc1 (centres undefined) | . | -2 | -2 | . | .
COc1ccc(/C(C)=N\Nc2nc(-c3ccccc3)cc(=O)[nH]2)cc1 | -2 | -5 | 1 | + | i
COc1ccc(CNC(=O)CCC(=O)c2ccccc2)cc1 | 0 | 8 | 2 | i | .
CCCN1CCN(C(=O)Cn2ncc3c([nH]c4ccc(C)cc43)c2=O)CC1 | -1 | 3 | -3 | + | i
SMILES | UBC13 inh | MBD2 DNA inh | UHRF1 MBD2 ctr | Neddylation inh | Neddyl conf
CCOC(=O)c1[nH]c2ccc(C(=O)OC)cc2c1C(=O)OCC | 12 | -5 | 8 | + | i
COc1ccccc1Cc1c(-c2ccco2)nc2cc(C)c(Br)c(C)n12 | . | 10 | 25* | i | .
Cc1ccc(NC(=S)N(CCCN2CCN(C)CC2)Cc2cccs2)cc1C | 14 | -1 | -2 | i | .
CCOC(=O)c1c(NC(=O)C2c3ccccc3Oc3ccccc32)sc(C(N)=O)c1C | 19 | 5 | 22* | i | .
O=C1CN(C(=O)C2CCCC2)CCN1 | -5 | 0 | 63* | i | .
S=c1[nH]ncn1NCc1cccc(Br)c1 | -3 | -5 | 1 | i | .
COC(=O)c1ccccc1NC(=O)NCC1CCCO1 (centres undefined) | -20 | -3 | -1 | + | i
COC(=O)/C=c1/s/c(=C(/C#N)C(=O)N2CCOCC2)n(-c2ccccc2)c1=O | -22 | 2 | 80* | i | .
COc1cc(OC)c(NC(=S)NCc2ccccc2)cc1Cl | -1 | 3 | 65* | i | .
CCN(CC)C(=O)c1cccc(-c2csc(C(O)c3ccccc3)n2)c1 (centres undefined) | . | 9 | 22* | i | .
COc1ccc(NC(=O)CN(C)C(=O)c2cc(-c3ccco3)nc3ccccc23)cc1 | 22 | 12 | 29* | i | .
CSc1nnc(CNS(=O)(=O)c2ccc(F)cc2)n1C | 4 | -2 | 0 | i | .
O=S(=O)(NCC(c1cccnc1)N1CCOCC1)c1ccccc1 (centres undefined) | 0 | 2 | 13 | i | .
COc1ccc(N/N=C(\C#N)C(N)=O)cc1 | 8 | 7 | -2 | i | .
NC(=O)c1c(NC(=O)CN2CCOCC2)sc2c1CCC2 | 0 | -7 | 0 | i | .
CCn1cc(/C=N\NC(=O)c2ccc(F)cc2)cn1 | -3 | -2 | -2 | i | .
COc1ccc(C(NC(=O)CNC(C)=O)C(=O)Nc2ccc3c(c2)OCCO3)cc1 (centres undefined) | 10 | -3 | 1 | i | .
Cc1ccc(-c2noc(C3CCN(C(=O)Nc4ccc(C#N)cc4)CC3)n2)o1 | 10 | 1 | -2 | i | .
Cc1ccc(C)c(NC(=O)CN2C(=O)NC(C)(c3ccc4c(c3)OCCO4)C2=O)c1 (centres undefined) | 4 | -5 | 70* | i | .
Cn1c2ccc(F)cc2c2ncn(CCCN(CCO)CCO)c(=O)c21 | 9 | -3 | -2 | + | i
CCOC(=O)c1ccccc1NC(=O)CSc1nnc(C)c(=O)[nH]1 | 3 | -2 | -2 | i | .
O=C(N/N=C/c1ccc(OC(=O)c2ccccc2Cl)cc1)c1ccccn1 | -4 | . | . | i | .
COc1ccc(-c2cc(C(=O)N(C)CCc3ccc(OC)c(OC)c3)c3ccccc3n2)cc1 | 6 | 0 | -1 | + | i
CCc1nc2ccc(C(=O)N(CC)CCN(C)C)cn2c1N(C=O)CCC(C)C | . | -2 | -1 | i | .
COc1cc(/C=C/C(=O)OCC(=O)N2CCN(S(=O)(=O)c3ccc(C)cc3C)CC2)ccc1O | -11 | 4 | 3 | + | i
COc1ccccc1-c1nc(-c2ccc(C(=O)O)cc2)no1 | -2 | 4 | 3 | i | .
O=C(NCCN1CCN(c2ccccc2F)CC1)c1cccn2c(=O)c3ccccc3nc12 | -4 | -7 | 1 | + | .
